Assay results published in PubChem BioAssay.
The source made the active and inactive calls.

Tests used:
[1] = tested on: Human papillomavirus type 1a protein E7 (residues 44-93); assay: small molecules binding HPV E7 44-93 – biochemical, small-molecule microarray, residues 44-93, 635 nm fluorescence, primary screen (AID 1108); details: fluorescence 635 nm, higher = more signal;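 note: E7 fragment applied at 1 µg/mL in TBST for 1 h at 4 C; score combines spot fluorescence with its signal to noise ratio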
[2] = hepatitis C replication reporter changes, two-sided – Huh7 cells, luciferase reporter, HCV replication inhibitor project, primary screen (AID 1109); details: Huh7 HCV replicon luciferase reporter, 48 h; higher = more signal;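 note: huh7 hepatoma cells harbouring a luciferase neomycin HCV replicon reporter; luciferase luminescence as measure of HCV replicon replication; test concentration not given here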
[3] = target: Left-right determination factor 2 (Homo sapiens) (UniProt O00292); assay: small molecules binding LEFTY2 protein – biochemical, small-molecule microarray, 635 nm fluorescence scan, primary screen (AID 1110); details: higher = more signal
[4] = target: Calmodulin-1 (Homo sapiens) (UniProt P0DP23); assay: small molecules binding calmodulin-1 with EGTA – biochemical, small-molecule microarray, Cy5-labelled CALM1, profiling panel (AID 1111); details: Cy5-CALM1 binding fluorescence, higher = more signal;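 note: labelled calmodulin applied in Tris saline Tween buffer holding calcium plus EGTA and DTT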
[5] = target: Calmodulin-1 (Homo sapiens) (UniProt P0DP23); assay: small molecules binding Ca-loaded calmodulin-1 – biochemical, small-molecule microarray, Cy5-labelled CALM1, plus calcium, artefact control for SMM control-protein annotation, profiling panel (AID 1112); details: Cy5-CALM1 binding fluorescence, higher = more signal;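 note: score merges spot fluorescence with signal to noise from triplicate slides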
[6] = probe aWnt5a binding to arrayed compounds – biochemical, biotinylated probe, 635/667 nm fluorescence, primary screen (AID 1113); details: small-molecule microarray, higher = more signal;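 note: score merges 667 nm fluorescence intensity with signal-to-noise per printed feature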
[7] = probe aShh binding to arrayed compounds – biochemical, biotinylated probe, 635/667 nm fluorescence, primary screen (AID 1114); details: small-molecule microarray, higher = more signal;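 note: probe is biotin-labelled aShh protein from a stem cell growth factor screen; measures binding of labelled protein to compounds printed on the slide; score merges feature fluorescence at 667 nm with signal-to-noise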
[8] = probe aNog binding to arrayed compounds – biochemical, biotinylated probe, 635/667 nm fluorescence, primary screen (AID 1115); details: small-molecule microarray, higher = more signal;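 note: probe is biotinylated aNog protein used at 0.15 µg/mL for 1 h at 4 C; z-score combines 667 nm fluorescence of each spot with its signal to noise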
[9] = target: Torsin-1A-interacting protein 1 (Homo sapiens) (UniProt Q5JTV8); assay: compound microarray binding of lysate hLAP1 – cell lysate, small-molecule microarray, COS7 lysate, 635/667 nm fluorescence, primary screen (AID 1116); details: 635 nm fluorescence, higher = more signal
[10] = target: Alpha-bungarotoxin (Bungarus multicinctus) (UniProt P60615); assay: compounds binding labelled alpha-BTX control protein – biochemical, small-molecule microarray, Alexa647 label, 635/667 nm fluorescence, artefact control for SMM control protein annotation, profiling panel (AID 1117); details: alpha-BTX-A647 binding fluorescence, higher = more signal
Albumin (Bos taurus) = Albumin (Bos taurus) (UniProt P02769); assay: compounds binding labelled BSA control protein – biochemical, small-molecule microarray, Alexa647 label, 635/667 nm fluorescence, artefact control for SMM control protein annotation, profiling panel (AID 1118); details: BSA-A647 binding, fluorescence 635 nm, higher = more signal;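 note: score merges 667 nm emission intensity and signal-to-noise per printed compound spot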
[11] = probe aXIP binding to arrayed compounds – biochemical, NeuroSMM set, 635/667 nm fluorescence, primary screen (AID 1119); details: small-molecule microarray, higher = more signal, called active from +8 up or from −8 down;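 note: probe is the protein aXip251-270 applied at 1 µg/mL to compound-printed slides; binding of probe to printed compounds measured as 667 nm fluorescence plus signal to noise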
[12] = probe aNOTCH3 binding on compound microarray – biochemical, small-molecule microarray, 635/667 nm fluorescence, primary screen (AID 1120); details: higher = more signal;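 note: probe is a biotin-tagged antibody raised against NOTCH3 rather than NOTCH3 protein; score merges spot fluorescence near 667 nm with spot signal to noise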
[13] = probe aNOTCH2 binding on compound microarray – biochemical, small-molecule microarray, 635/667 nm fluorescence, primary screen (AID 1121); details: higher = more signal;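 note: score merges feature fluorescence read at 667 nm with its signal to noise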
[14] = target: Carbonic anhydrase 2 (Homo sapiens) (UniProt P00918); assay: compounds binding carbonic anhydrase 2 – biochemical, small-molecule microarray, Alexa647-labelled CAII, profiling panel (AID 1122); details: CAII-A647 binding fluorescence, higher = more signal
[15] = COS7 lysate on small-molecule microarray, probe aHis, 635 nm (AID 1123); details: COS7 cell lysate, fluorescence, higher = more signal;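 note: z-score combines 667nm fluorescence intensity with signal-to-noise per printed compound spot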
[16] = probe aLAP1 signal on lysate-treated microarray – cell lysate, small-molecule microarray, COS7 lysate, primary screen (AID 1124); details: probe aLAP1, fluorescence, higher = more signal;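 note: lysate comes from COS7 cells expressing LAP1 and is applied at 0.3 µg/mL; score merges spot fluorescence near 667 nm with signal-to-noise over triplicate slides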
Sam68 (KHDRBS1) = assay: compounds binding KHDRBS1 protein – biochemical, small-molecule microarray, 635 nm fluorescence, primary screen (AID 1125); details: higher = more signal;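 note: score merges 667 nm channel intensity with signal to noise over triplicate slides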
[17] = tested on: Chordin-like protein 2 (CHRDL2); assay: compounds binding chordin-like 2 – biochemical, small-molecule microarray, 635 nm fluorescence, primary screen (AID 1126); details: fluorescence 635 nm, higher = more signal;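 note: printed compound slides probed with Chrdl2 protein at 4 µg/mL for 1 h at 4 C; score merges 667 nm emission intensity with signal to noise over three replicate slides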
[18] = target: Concanavalin-A (Canavalia ensiformis) (UniProt P02866); assay: compounds binding concanavalin A lectin – biochemical, small-molecule microarray, Alexa647 label, 635 nm, artefact control for SMM control protein annotation, primary screen (AID 1127); details: ConA-A647 binding fluorescence, higher = more signal;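 note: z combines 667 nm emission intensity with signal-to-noise across three replicate slides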
Chain of Concanavalin-A (Canavalia ensiformis) (P02866 whole entry, looked up): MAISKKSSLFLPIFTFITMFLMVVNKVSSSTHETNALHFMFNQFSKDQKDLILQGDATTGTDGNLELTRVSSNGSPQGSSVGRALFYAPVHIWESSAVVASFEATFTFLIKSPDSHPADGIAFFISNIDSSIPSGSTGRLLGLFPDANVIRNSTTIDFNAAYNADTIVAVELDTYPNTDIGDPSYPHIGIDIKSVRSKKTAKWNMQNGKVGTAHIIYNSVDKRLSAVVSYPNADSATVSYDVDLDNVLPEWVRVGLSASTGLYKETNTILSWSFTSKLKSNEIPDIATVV

Chain of Left-right determination factor 2 (Homo sapiens) (O00292 whole entry, looked up): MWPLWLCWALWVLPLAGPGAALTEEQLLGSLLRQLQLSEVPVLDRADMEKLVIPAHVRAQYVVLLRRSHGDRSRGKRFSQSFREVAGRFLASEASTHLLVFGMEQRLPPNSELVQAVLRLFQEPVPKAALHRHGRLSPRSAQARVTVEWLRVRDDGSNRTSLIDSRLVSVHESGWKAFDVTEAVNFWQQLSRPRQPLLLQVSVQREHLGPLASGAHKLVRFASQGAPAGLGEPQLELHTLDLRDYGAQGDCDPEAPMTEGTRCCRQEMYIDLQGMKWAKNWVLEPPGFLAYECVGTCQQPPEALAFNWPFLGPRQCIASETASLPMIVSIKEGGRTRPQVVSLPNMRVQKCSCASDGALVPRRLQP
Chain of Albumin (Bos taurus) (P02769 whole entry, looked up): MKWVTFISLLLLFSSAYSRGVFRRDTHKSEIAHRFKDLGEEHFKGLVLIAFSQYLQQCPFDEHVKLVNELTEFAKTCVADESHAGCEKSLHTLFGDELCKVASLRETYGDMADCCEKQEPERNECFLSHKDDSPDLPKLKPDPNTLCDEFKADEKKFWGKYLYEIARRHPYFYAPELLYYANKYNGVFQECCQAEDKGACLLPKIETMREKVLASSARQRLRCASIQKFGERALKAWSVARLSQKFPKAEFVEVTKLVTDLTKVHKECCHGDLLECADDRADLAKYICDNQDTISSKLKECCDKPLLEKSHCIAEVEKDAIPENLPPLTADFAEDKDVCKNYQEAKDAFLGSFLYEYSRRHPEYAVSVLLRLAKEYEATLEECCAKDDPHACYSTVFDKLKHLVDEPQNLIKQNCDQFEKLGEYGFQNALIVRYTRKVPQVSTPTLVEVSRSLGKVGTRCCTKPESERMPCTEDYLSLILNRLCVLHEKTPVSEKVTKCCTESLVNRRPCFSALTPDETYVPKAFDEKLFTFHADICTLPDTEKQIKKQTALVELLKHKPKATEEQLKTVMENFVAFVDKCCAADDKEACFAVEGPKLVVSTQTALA
Chain of Torsin-1A-interacting protein 1 (Homo sapiens) (Q5JTV8 whole entry, looked up): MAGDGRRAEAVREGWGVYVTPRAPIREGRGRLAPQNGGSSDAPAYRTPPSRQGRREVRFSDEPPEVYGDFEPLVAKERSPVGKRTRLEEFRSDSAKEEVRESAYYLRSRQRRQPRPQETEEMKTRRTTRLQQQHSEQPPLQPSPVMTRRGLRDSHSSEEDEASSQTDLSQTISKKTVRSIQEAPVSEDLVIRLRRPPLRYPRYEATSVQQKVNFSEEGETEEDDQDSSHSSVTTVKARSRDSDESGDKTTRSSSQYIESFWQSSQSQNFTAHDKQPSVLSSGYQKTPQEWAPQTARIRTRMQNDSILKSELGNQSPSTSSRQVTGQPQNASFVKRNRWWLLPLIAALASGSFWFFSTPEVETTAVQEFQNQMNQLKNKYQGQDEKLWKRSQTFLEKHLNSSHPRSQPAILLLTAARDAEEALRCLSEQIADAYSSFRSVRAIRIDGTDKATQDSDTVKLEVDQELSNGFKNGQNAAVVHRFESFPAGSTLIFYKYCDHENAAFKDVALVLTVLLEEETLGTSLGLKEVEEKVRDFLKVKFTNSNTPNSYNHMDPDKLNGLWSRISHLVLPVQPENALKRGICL
Chain of Alpha-bungarotoxin (Bungarus multicinctus) (P60615 whole entry, looked up): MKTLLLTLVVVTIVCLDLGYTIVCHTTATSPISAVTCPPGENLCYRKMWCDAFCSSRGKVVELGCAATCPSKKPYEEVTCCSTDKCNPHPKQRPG

Row | SMILES | composite z-score [1] | z-score [2] | composite z-score [3] | composite z-score [4] | composite z-score [5] | composite z-score [6] | composite z-score [7] | composite z-score [8] | composite z-score [9] | composite z-score [10] | composite z-score (Albumin (Bos taurus)) | composite Z-score [11] | composite z-score [12] | composite z-score [13] | composite z-score [14] | composite z-score [15] | composite z-score [16] | composite z-score (Sam68 (KHDRBS1)) | composite z-score [17] | composite z-score [18]
1 | COCCOC(=O)N1C(=O)[C@@]2(c3cc(C#Cc4ccc(OC)cc4)ccc31)[C@H](C(=O)Nc1nc3ccccc3s1)[C@H]1C(=O)O[C@H](c3ccccc3)[C@H](c3ccccc3)N1[C@@H]2c1ccccc1OCCO | 0.773 | -1.43 | 0.615 | 1.5 | 0.747 | -0.299 | -0.138 | -0.7 | 0.188 | 0.968 | 0.545 | -0.331 (inactive) | 0.124 | 0.159 | 0.547 | 0.874 | 0.304 | 0.997 | 0.649 | 1.11
2 | C=CCNC(=O)[C@H]1[C@@H]2C(=O)O[C@@H](c3ccccc3)[C@@H](c3ccccc3)N2[C@@H](c2ccccc2OCCO)[C@]12C(=O)N(C(=O)OCCOC)c1ccccc12 | 1.11 | -3.16 | 0.142 | 0.336 | 0.287 | -0.124 | 0.0684 | 0.86 | 1.13 | 1.53 | 0.813 | -0.104 (inactive) | -0.161 | -0.153 | 0.567 | 1.96 | 0.883 | 1.21 | 0.414 | 1.13
3 | O=C1NC(=O)C2C1C=CC(C(O)c1cccc(O)c1)N2Nc1ccc(Cl)cc1Cl (stereo not given) | -0.429 | -0.591 | -0.715 | 0.741 | 0.675 | -0.104 | -0.212 | -0.237 | -0.369 | 0.369 | 0.33 | -0.136 (inactive) | -0.0043 | 0.0592 | 0.757 | 1.4 | -0.452 | -1.81 | -0.474 | -0.0019
4 | C=CC[C@]1(C(=O)NCCCOC)N=C(c2ccc(OCCCO)cc2)O[C@H]1c1ccccc1 | 1.44 | -1.53 | -0.916 | 0.287 | -0.484 | 0.108 | -0.0626 | 0.328 | 1.03 | -0.0901 | 0.812 | -0.397 (inactive) | 0.0522 | -0.131 | 0.783 | 2.66 | 0.648 | 1.07 | -1.08 | 0.335
5 | CCC[C@@H]1[C@@H](Sc2ccccc2)[C@@H](C(=O)O)[C@H](c2ccc(C)cc2)N1S(=O)(=O)c1ccc(C)cc1 | 1.47 | -1.57 | 0.241 | 1.87 | 0.859 | 0.108 | -0.0866 | -0.0987 | 0.425 | 1.41 | 0.771 | 0.398 (inactive) | 0.322 | -0.0794 | 0.594 | 2.65 | 1.39 | 1.33 | -0.432 | 1.23
6 | CCCCN1CC=CC23O[C@@H]4C=CCOC(=O)[C@@H]4[C@H]2C(=O)N(C(CO)C(C)C)[C@@H]3C1=O (stereo not given in full) | -0.321 | -1.23 | -0.383 | -0.782 | -0.828 | -0.173 | -0.138 | -0.381 | -0.457 | -0.843 | -0.709 | -0.0632 (inactive) | -0.279 | -0.14 | 0.321 | -0.665 | -0.304 | -0.616 | -0.0407 | -0.868
7 | CC(C)C[C@H]1NC(=O)[C@H](Cc2ccccc2)NC(=O)[C@@]23C(=O)N[C@@H](Cc4ccccc4)C2[C@H](C)[C@@]2(C)O[C@H]2C3/C=C/C/C=C\CNC1=O (stereo not given in full) | -0.361 | -2.09 | 0.431 | -0.128 | 0.263 | -0.096 | -0.214 | 0.3 | 0.765 | 0.93 | -0.235 | 0.63 (inactive) | -0.0077 | -0.153 | 0.535 | 1.14 | 0.495 | 1.3 | 0.937 | 0.738
8 | C#CCN=C(N)N | 0.69 | -0.613 | 1.11 | -0.617 | -0.736 | -0.131 | -0.0813 | -0.226 | 0.622 | 0.0757 | -0.0077 | 0.322 (inactive) | 0.0276 | -0.0403 | 0.41 | 0.121 | 0.118 | 0.754 | 0.437 | 0.604
9 | CN(C)C(=O)[C@@]1(CCS(=O)(=O)c2ccccc2)N=C(c2ccc(OCCCO)cc2)O[C@H]1c1ccccc1N=[N+]=[N-] | 1.43 | -0.235 | 0.258 | -0.038 | -0.0024 | 0.0445 | 0.199 | -0.484 | 1.56 | 0.901 | 0.856 | -0.288 (inactive) | 0.488 | -0.112 | 0.669 | 2.13 | 0.521 | 1.29 | -0.0717 | 0.972
10 | CC(=O)c1ccc(C(O)C2C=CC3C(=O)N(C)C(=O)C3N2NC(=O)OC(C)(C)C)cc1 (stereo not given) | 0.955 | -0.859 | 0.237 | 2.2 | 1.19 | 0.0279 | 0.207 | 1.7 | 0.486 | 2.12 | 1 | -0.331 (inactive) | 0.103 | 0.119 | 0.885 | 2.61 | 0.366 | 1.29 | -0.971 | 1.17
11 | CCCCC(=C=CC[C@@H](O)c1cccc(OCCO)c1)CCO | -0.333 | -0.165 | -0.125 | -0.494 | 0.181 | -0.18 | 0.0121 | -0.405 | 0.297 | 2.16 | 0.319 | -0.462 (inactive) | -0.119 | -0.142 | 0.34 | 0.592 | 0.0297 | 0.158 | -0.596 | -0.0305
12 | O=C1O[C@@H](c2ccccc2)[C@@H](c2ccccc2)N2[C@@H](c3ccc(O)cc3)[C@]3(C(=O)Nc4ccc(C#CC5=CCCCC5)cc43)[C@@H](C(=O)N3CCCCCCC3)[C@H]12 | 1.38 | -1.46 | 0.455 | 1.61 | 0.485 | 0.654 | 2.04 | 2.52 | 3.16 | 2.25 | 0.508 | 2.78 (inactive) | 1.24 | 0.276 | 0.589 | 2.97 | 1.85 | 1.29 | 0.543 | 0.702
13 | C=CCOC(=O)[C@@H]1[C@H]2C(=O)O[C@H](c3ccccc3)[C@H](c3ccccc3)N2[C@H](c2ccc(OCCOC(=O)[C@H]3C[C@H]4C(=O)NCC(=O)N4[C@H]3c3ccc(O)cc3)cc2)[C@@]12C(=O)Nc1ccc(I)cc12 | 0.222 | -2.09 | 0.606 | 0.342 | -0.103 | -0.0758 | -0.294 | 0.036 | 1.27 | 1.74 | -1.07 | 0.683 (inactive) | -0.0711 | -0.117 | 0.323 | 1.94 | -0.159 | 1.29 | 0.826 | 1.16
14 | C=C(COC)C(=O)CC[C@@H](OC(C)=O)c1ccc(OCCO)cc1 | -0.133 | -1.23 | -0.374 | -0.473 | -0.621 | -0.154 | 0.0373 | 0.197 | 0.119 | 1.39 | -0.561 | 0.392 (inactive) | 0.0426 | -0.125 | 0.648 | 0.206 | -0.217 | 0.744 | -0.127 | 0.891
15 | COCCOC(=O)N1C(=O)[C@@]2(c3cc(C#Cc4ccc(OC)cc4)ccc31)[C@H](C(=O)N1CCCCCCC1)[C@H]1C(=O)O[C@H](c3ccccc3)[C@H](c3ccccc3)N1[C@@H]2c1ccccc1OCCO | 1.35 | -0.0111 | 0.647 | 2.42 | 1.49 | 1.16 | 0.451 | 1.53 | 4.47 | 2.27 | 0.768 | 4.24 (inactive) | 1.49 | 0.793 | 0.472 | 3 | 1.3 | 1.3 | 1.21 | 0.893
16 | [N-]=[N+]=NCc1ccccc1C[C@]1(C(=O)N2CCOCC2)N=C(c2ccc(OCCCO)cc2)O[C@H]1c1ccccc1CN=[N+]=[N-] | 0.344 | -2.48 | -0.0716 | 2.49 | 1.28 | 0.653 | 0.564 | 0.967 | 2.79 | 2.74 | 0.954 | -0.161 (inactive) | 0.598 | 0.502 | 0.802 | 3.34 | 0.853 | 1.3 | -0.655 | 1.14
